Consider seven compounds from PubChem BioAssay (NCI).

“And” between values parts separate entries of the source, which are not always exact repeats. Identical values can stand only once. The panel holds about 83,000 compounds, 20% with a hit somewhere; the sample as a whole holds those more often.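 Single-concentration screen, 48 h exposure, 96-well plates. Endpoint: percent growth. Below 10 = active.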 Values without a mark were called inactive. The source made the active and inactive calls.

Among the test systems are HCT-15 colon; HT29 colon; SNB-75 CNS; SNB-19 CNS; U251 CNS; PC-3 prostate; SK-MEL-5 melanoma; UACC-62 melanoma; LOX IMVI melanoma; SK-MEL-28 melanoma; SK-MEL-2 melanoma; EKVX NSCLC; SN12C renal; UO-31 renal; TK-10 renal; ACHN renal; CAKI-1 renal; A498 renal; CCRF-CEM leukemia; MOLT-4 leukemia.
Holding throughout (test): NCI-60 one-dose screen, 48 h (100 = growth as untreated, 0 = no growth, -100 = all killed)
What all share (conditions): 10 µM unless noted

Take `O=C(CCCOc1ccc(Br)cc1)Nc1ncc(Cc2ccc(F)cc2)s1`: the growth in the experiment with HCT-15 colon was 38.6%; in the experiment on HT29 colon, 49.1%; in the experiment on SNB-75 CNS, 55%; in the experiment with SNB-19 CNS, 76.5%; in the experiment with U251 CNS it was 80.4%; in the experiment on PC-3 prostate, 72.9%. The growth in the experiment with SK-MEL-5 melanoma was 68.8%; in the experiment with UACC-62 melanoma, 50.2%; with LOX IMVI melanoma it was 64.6%; in the experiment on SK-MEL-28 melanoma, 76.8%; in the experiment with SK-MEL-2 melanoma, 93.3%; with EKVX NSCLC it was 77%. The growth was 82.7% in the experiment on SN12C renal; 62.6% in the experiment with UO-31 renal; 86.5% in the experiment on TK-10 renal; 72.9% with ACHN renal; 37% in the experiment with CAKI-1 renal; 76.7% in the experiment on A498 renal. Further, the results for the growth in the experiment on CCRF-CEM leukemia and in the experiment on MOLT-4 leukemia were 64.4% and 73.8%, respectively.

On to `Cn1cc(-c2nc3c(F)cc4[nH]ncc4c3c3c2CCCC3)c(C(F)F)n1`, for which the growth in the experiment on HCT-15 colon was 66.6%; in the experiment with HT29 colon, 68.4%; with SNB-75 CNS it was 57.6%; in the experiment with SNB-19 CNS, 71.2%; in the experiment with U251 CNS, 80.5%; with PC-3 prostate it was 29%. In addition, the growth with SK-MEL-5 melanoma was 65.4%; in the experiment with UACC-62 melanoma, 51.9%; in the experiment with LOX IMVI melanoma, 62.6%; in the experiment with SK-MEL-28 melanoma, 80.8%; in the experiment on SK-MEL-2 melanoma, 76.7%; with EKVX NSCLC it was 54.5%. In addition, the growth in the experiment on SN12C renal is 66.7%; in the experiment on UO-31 renal, 35.8%; in the experiment on TK-10 renal, 52.3%; in the experiment on ACHN renal, 44.3%; with CAKI-1 renal, 37%; with A498 renal, 33.1%. In addition, the growth was 4.61% (active) in the experiment on CCRF-CEM leukemia and 7.32% (active) in the experiment on MOLT-4 leukemia.

With `N#Cc1ccccc1OCC(=O)Nc1nc2c(s1)COc1ccccc1-2`, the growth is 103% in the experiment on HCT-15 colon; 104% in the experiment with HT29 colon; 82.7% in the experiment with SNB-75 CNS; 102% with SNB-19 CNS; 98.8% with U251 CNS; 102% in the experiment on PC-3 prostate. For the same compound, the growth with SK-MEL-5 melanoma was 103%; in the experiment on UACC-62 melanoma it was 82.4%; in the experiment on LOX IMVI melanoma it was 90.6%; in the experiment with SK-MEL-28 melanoma, 116%; with SK-MEL-2 melanoma, 88.7%; with EKVX NSCLC, 86.7%. In addition, the growth was 96.2% in the experiment on SN12C renal; 72.4% in the experiment on UO-31 renal; 140% in the experiment with TK-10 renal; 102% in the experiment with ACHN renal; 99.2% in the experiment on CAKI-1 renal; 130% in the experiment on A498 renal. In addition, the growth was 96% in the experiment on CCRF-CEM leukemia and 77.5% with MOLT-4 leukemia.

Turning to `Nc1nc(Nc2cccnc2)sc1C(=O)c1ccccc1F`, the growth with HCT-15 colon is 27.7%; in the experiment with HT29 colon it was 35.9%; in the experiment on SNB-75 CNS, 30.3%; in the experiment on SNB-19 CNS it was 43.1%; in the experiment with U251 CNS, 42%; in the experiment with PC-3 prostate, 43.2%. Moreover, the growth was 30.1% in the experiment with SK-MEL-5 melanoma; 42.4% in the experiment on UACC-62 melanoma; 29.8% in the experiment with LOX IMVI melanoma; 65.9% in the experiment with SK-MEL-28 melanoma; 48.5% with SK-MEL-2 melanoma; 50.7% in the experiment on EKVX NSCLC. Also, the growth was 36.8% in the experiment on SN12C renal; 9.16% (active) in the experiment with UO-31 renal; 54.6% in the experiment with TK-10 renal; 9.23% (active) in the experiment with ACHN renal; -3.89% (active) in the experiment with CAKI-1 renal; 26.4% with A498 renal. For the same compound, the growth was 4.65% (active) in the experiment on CCRF-CEM leukemia and 26.8% in the experiment with MOLT-4 leukemia.

Consider `CC12CCC(C(=O)CC1=O)C2(C)C` (stereo not given), for which the growth with HCT-15 colon is 103% and 106%; with HT29 colon it was 108% and 109%; in the experiment on SNB-75 CNS, 87.5% and 95.1%; with SNB-19 CNS it was 107% and 105%; in the experiment with U251 CNS it was 99.6% and 100%; in the experiment on PC-3 prostate it was 97.2% and 104%. Further, the growth was 99.8% and 104% in the experiment on SK-MEL-5 melanoma; 102% and 106% in the experiment on UACC-62 melanoma; 97.3% and 95.3% in the experiment with LOX IMVI melanoma; 106% in the experiment on SK-MEL-28 melanoma; 110% with SK-MEL-2 melanoma; 97.5% in the experiment on EKVX NSCLC. For the same compound, the growth in the experiment on SN12C renal was 102%; in the experiment on UO-31 renal, 88.3% and 87.1%; in the experiment on TK-10 renal, 100% and 105%; in the experiment on ACHN renal, 107% and 106%; with CAKI-1 renal, 101% and 97%; in the experiment with A498 renal, 93.2% and 108%. In addition, the growth is 103% and 96.8% with CCRF-CEM leukemia; 82.6% and 96.5% with MOLT-4 leukemia.

As to `COc1cc(NC2CCCCC2O)c2nc(-c3ccc(Cl)cc3)ccc2c1` (stereo not given), the growth in the experiment with HCT-15 colon is 49.6% and 62.8%; in the experiment with HT29 colon, 54.2% and 67.9%; in the experiment on SNB-75 CNS, 82% and 103%; in the experiment with SNB-19 CNS, 83.4% and 93.6%; with U251 CNS, 56.8% and 68.8%; in the experiment on PC-3 prostate, 70.1%. The growth in the experiment with SK-MEL-5 melanoma is 96.6% and 98.1%; with UACC-62 melanoma, 83.7% and 94.7%; in the experiment on LOX IMVI melanoma, 41.4% and 77%; with SK-MEL-28 melanoma it was 94.2% and 96.7%; in the experiment with SK-MEL-2 melanoma, 91.5% and 80.4%; with EKVX NSCLC, 78.3% and 94.4%. The growth with SN12C renal is 80.1% and 103%; in the experiment on UO-31 renal, 71.1% and 86.8%; in the experiment on TK-10 renal, 82.2% and 125%; in the experiment with ACHN renal, 84.4% and 87.5%; with CAKI-1 renal it was 46.9% and 61.3%; in the experiment on A498 renal, 101%. The growth with CCRF-CEM leukemia is 53.7% and 40.2%; in the experiment with MOLT-4 leukemia, 33.4%.

Regarding `CN(C)CC1(C)Cc2ccsc2C1O` (stereo not given), the growth with HCT-15 colon is 108% and 105%; with HT29 colon, 104% and 99.1%; in the experiment with SNB-75 CNS, 110% and 101%; with SNB-19 CNS, 108% and 106%; in the experiment on U251 CNS, 112% and 103%; with PC-3 prostate it was 98.2% and 100%. Besides, the growth is 110% and 107% in the experiment with SK-MEL-5 melanoma; 109% and 112% in the experiment with UACC-62 melanoma; 97.3% and 102% with LOX IMVI melanoma; 120% and 126% in the experiment with SK-MEL-28 melanoma; 108% and 110% in the experiment on SK-MEL-2 melanoma; 103% and 92.3% in the experiment on EKVX NSCLC. For the same compound, the growth in the experiment with SN12C renal is 110% and 111%; with UO-31 renal, 94.2% and 87.3%; in the experiment on TK-10 renal, 105% and 94.1%; in the experiment with ACHN renal, 99.6% and 106%; in the experiment with CAKI-1 renal it was 106% and 103%; in the experiment on A498 renal, 97.9% and 95.5%. Moreover, the growth in the experiment with CCRF-CEM leukemia was 94.8%; with MOLT-4 leukemia it was 99.9% and 86.4%.
